Source: PubChem BioAssay (Tox21)
Inconclusive results are not listed. The source made the active and inactive calls. Unless noted, calls follow the shape of the dose curve; as a rule, active = well fitted curve in the direction sought with a large enough effect in the repeat runs; inconclusive = weak or mixed curves; inactive = no such curve, though single readings can be large; an effect the other way counts as inactive or inconclusive.

Experiments:
[1] = biological target: Progesterone receptor (Homo sapiens) (UniProt P06401); assay: qHTS assay to identify small molecule agonists of the progesterone receptor (PR) signaling pathway (AID 1346784; calls by dose curve; also: nearly all actives have a fitted effect of over 30% in size; also: potency is read from the fitted curve at half-maximal effect)
Procedure, shortened: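 Using charcoal-stripped serum (2%) to limit endogenous steroids, PR-UAS-bla HEK 293T cells received compounds for 16 hr at 37C after 6 hr plating; beta-lactamase FRET fluorescence was recorded following 2 hr substrate loading at room temperature.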

[2] = biological target: Progesterone receptor (Homo sapiens) (UniProt P06401); assay: qHTS assay to identify small molecule antagonists of the progesterone receptor (PR) signaling pathway (AID 1346795; active = well fitted inhibition curve with a large enough effect in the signal ratio in the repeat runs, not every such curve was filed as active; the % refers to the signal ratio)
Procedure, shortened: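 Inhibition of R5020-induced (1 nM final) beta-lactamase reporter signal in PR-UAS-bla HEK293T cells was scored by FRET fluorescence after overnight (16 hr) compound treatment.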

[3] = qHTS assay to identify small molecule antagonists of the progesterone receptor (PR) signaling pathway - cell viability counter screen (AID 1346798); also: series mostly up to about 92 µM; nearly all actives have a fitted effect of over 50% in size
Procedure, shortened: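 ATP content as viability readout: CellTiter-Glo luminescence, 30 min room temperature, in PR-UAS-bla HEK293T cells after 16 hr compound/R5020 treatment at 37C and 5% CO2.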

[4] = qHTS assay to identify small molecule agonists of the progesterone receptor (PR) signaling pathway - cell viability counter screen (AID 1346799; calls by dose curve; also: nearly all actives have a fitted effect of over 45% in size)
Procedure, shortened: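 Cytotoxicity in PR-bla HEK293T cells: 16 h compound, 37C; CellTiter-Glo added post-FRET read; luminescence after 30 min RT.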

[5] = qHTS assay to identify small molecule antagonists of the TGF-beta/Smad signaling pathway - cell viability counter screen (AID 1346824); also: nearly all actives have a fitted effect of over 50% in size
Procedure, shortened: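 Cytotoxicity counter-screen run in the same wells as the beta-lactamase Smad reporter read: CellTiter-Glo luminescence after 30 min at room temperature. HEK 293T SBE-bla cells had 5 hr compound exposure at 37 C with TGF-beta1 (0.25 ng/mL stock).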

[6] = qHTS assay to identify small molecule agonists of the TGF-beta/Smad signaling pathway - cell viability counter screen (AID 1346829); also: top concentration of the series differs between compounds; nearly all actives have a fitted effect of over 45% in size
Procedure, shortened: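 Here the cytotoxicity of library compounds is measured in SBE-bla HEK 293T cells treated for 5 hr, using CellTiter-Glo added to wells already read for the beta-lactamase reporter.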

[7] = qHTS assay to identify small molecule agonists of the TGF-beta/Smad signaling pathway (AID 1346859; active = well fitted activation curve with a large enough effect in the signal ratio in the repeat runs, not every such curve was filed as active; the % refers to the signal ratio; also: series mostly up to about 77 µM)
Procedure, shortened: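 Stable Smad binding element-beta-lactamase HEK 293T cells; 5 hr compound exposure at 37 C under 5% CO2; 2 hr room-temperature substrate step; fluorescence excited at 405 nm, collected at 460 nm and 530 nm.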

[8] = biological target: Thyrotropin-releasing hormone receptor (Homo sapiens) (UniProt P34981); assay: qHTS assay to identify small molecule antagonists of the thyrotropin-releasing hormone receptor (TRHR) signaling pathway (AID 1346877; active = well fitted inhibition curve with a large enough effect in the repeat runs, not every such curve was filed as active; also: series mostly up to about 51 µM)
Procedure, shortened: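 Intracellular calcium fluorescence, read kinetically every second over 3 min, reports TRH-evoked signalling in HEK293 cells carrying TRHR. Test compounds were added 5 min ahead of a 1 nM TRH challenge.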

[9] = biological target: Thyrotropin-releasing hormone receptor (Homo sapiens) (UniProt P34981); assay: qHTS assay to identify small molecule agonists of the thyrotropin-releasing hormone receptor (TRHR) signaling pathway (AID 1346891; calls by dose curve;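 also: HEK293 cells expressing TRHR with calcium dye readout; series mostly up to about 58 µM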)
Procedure, shortened: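 In 1536-format, 1500 TRHR-Hek293 cells per well grew 18 h, took up calcium dye for 2 h at 37 °C, received compound, and were read kinetically; 15-point titrations, triplicates.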

[10] = Human pregnane X receptor (PXR) small molecule agonists, qHTS cell viability counter screen (AID 1346977); also: nearly all actives have a fitted effect of over 50% in size
Procedure, shortened: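 Readout is CellTiter-Fluor fluorescence from PXR-Luc HepG2 cells. Plated cells rested 5hr, then were treated with compounds for 24hr at 37C and 5% CO2, with reagent present during the last hour.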
% is scaled to controls: 0 for no effect and ±100 for the full control effect.

Chain of Thyrotropin-releasing hormone receptor (Homo sapiens) (P34981 whole entry, looked up): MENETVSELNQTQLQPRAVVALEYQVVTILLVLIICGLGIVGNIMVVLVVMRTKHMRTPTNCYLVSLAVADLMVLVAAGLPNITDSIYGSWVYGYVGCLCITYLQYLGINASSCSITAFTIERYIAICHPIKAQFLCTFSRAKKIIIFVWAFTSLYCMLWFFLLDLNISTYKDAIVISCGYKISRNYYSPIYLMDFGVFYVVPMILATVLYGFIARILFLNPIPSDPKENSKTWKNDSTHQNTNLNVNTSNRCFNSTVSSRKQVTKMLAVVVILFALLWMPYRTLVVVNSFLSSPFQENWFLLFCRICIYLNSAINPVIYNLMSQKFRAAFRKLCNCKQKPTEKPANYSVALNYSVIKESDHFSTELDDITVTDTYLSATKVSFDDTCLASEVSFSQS
Chain of Progesterone receptor (Homo sapiens) (P06401 whole entry, looked up): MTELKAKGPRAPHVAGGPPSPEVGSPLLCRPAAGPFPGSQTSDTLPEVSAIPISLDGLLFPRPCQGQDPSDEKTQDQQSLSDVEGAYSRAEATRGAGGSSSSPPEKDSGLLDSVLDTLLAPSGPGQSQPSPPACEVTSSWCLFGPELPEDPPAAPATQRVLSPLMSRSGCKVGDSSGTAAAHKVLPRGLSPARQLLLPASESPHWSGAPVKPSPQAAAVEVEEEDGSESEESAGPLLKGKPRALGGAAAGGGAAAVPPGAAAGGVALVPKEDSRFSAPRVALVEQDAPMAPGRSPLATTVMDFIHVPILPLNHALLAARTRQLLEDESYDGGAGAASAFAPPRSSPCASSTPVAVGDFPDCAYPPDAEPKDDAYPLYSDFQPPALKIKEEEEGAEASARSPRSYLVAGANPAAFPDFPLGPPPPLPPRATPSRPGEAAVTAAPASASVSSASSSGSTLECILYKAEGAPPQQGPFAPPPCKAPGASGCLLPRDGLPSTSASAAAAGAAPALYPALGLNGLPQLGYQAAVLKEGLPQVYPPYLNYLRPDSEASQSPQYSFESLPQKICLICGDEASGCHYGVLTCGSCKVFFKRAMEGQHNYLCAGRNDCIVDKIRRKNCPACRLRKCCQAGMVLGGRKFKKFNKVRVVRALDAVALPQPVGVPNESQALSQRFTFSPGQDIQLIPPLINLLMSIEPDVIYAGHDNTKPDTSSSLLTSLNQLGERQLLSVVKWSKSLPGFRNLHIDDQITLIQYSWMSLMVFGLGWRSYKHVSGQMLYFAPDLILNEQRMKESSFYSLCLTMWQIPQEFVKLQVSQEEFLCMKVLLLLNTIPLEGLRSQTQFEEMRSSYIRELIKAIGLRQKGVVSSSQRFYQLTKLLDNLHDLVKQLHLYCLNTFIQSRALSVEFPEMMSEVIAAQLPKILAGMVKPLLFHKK

NC(=O)CCCCC(N)=O
inactive: Potency [1] | Potency [2] | Potency [3] | Potency [4] | outcome [5] | Potency [6] | Potency [7] | outcome [8] | outcome [9] | Potency [10]

CCC(CO)(CO)CO
inactive: Potency [1] | Potency [2] | Potency [3] | Potency [4] | outcome [5] | Potency [6] | Potency [7] | outcome [8] | outcome [9] | Potency [10]

CC(=O)OCCC1CCCCC1
inactive: Potency [1] | Potency [2] | Potency [3] | Potency [4] | outcome [5] | Potency [6] | Potency [7] | outcome [8] | outcome [9] | Potency [10]

COc1ccc(N)c([N+](=O)[O-])c1
inactive: Potency [1] | Potency [2] | Potency [3] | Potency [4] | outcome [5] | Potency [6] | Potency [7] | outcome [8] | outcome [9]

ClC1=C(Cl)C1(Cl)Cl
inactive: Potency [1] | Potency [2] | Potency [3] | Potency [4] | outcome [5] | Potency [6] | Potency [7] | outcome [8] | outcome [9] | Potency [10]

CCCCCCCCCCCCCOC(=O)CCSCCC(=O)OCCCCCCCCCCCCC
active: Potency [1] 0.644 µM
inactive: activity change, negative = inhibition [2] 5.83% [at 18.9 µM] | activity change, negative = cytotoxicity [3] -8.45% [at 18.9 µM] | activity change, negative = cytotoxicity [4] 36.2% [at 19 µM] | viability change, negative = cytotoxic [5] 16.1% [at 15.8 µM] | activity change, negative = cytotoxicity [6] -1.41% [at 15.8 µM] | activation [7] 1.33% [at 15.8 µM] | activity, negative = inhibition [8] 4.46% [at 10.5 µM] | activation [9] 0.934% [at 11.8 µM] | activity change, negative = cytotoxicity [10] -0.253% [at 19 µM]

O=[N+]([O-])c1ccc2ncccc2c1
inactive: Potency [1] | Potency [2] | Potency [3] | Potency [4] | outcome [5] | Potency [6] | Potency [7] | outcome [8] | outcome [9] | Potency [10]

Cc1ccc(NC(=O)N(C)C)cc1NC(=O)N(C)C
inactive: Potency [1] | Potency [2] | Potency [3] | Potency [4] | outcome [5] | Potency [6] | Potency [7] | outcome [8] | outcome [9] | Potency [10]

CCN(CC)CCOC(=O)C(c1ccccc1)c1ccccc1
inactive: Potency [1] | Potency [2] | Potency [3] | Potency [4] | outcome [5] | Potency [6] | Potency [7] | outcome [8] | outcome [9]

CCc1ccc(C)cc1
inactive: Potency [1] | Potency [2] | Potency [3] | Potency [4] | outcome [5] | Potency [6] | Potency [7] | outcome [8] | outcome [9] | Potency [10]

COC(=O)CC(C(C)=O)C(=O)OC (stereo not drawn)
inactive: Potency [1] | Potency [2] | Potency [3] | Potency [4] | outcome [5] | Potency [6] | Potency [7] | outcome [8] | outcome [9] | Potency [10]

O=C(O)CCS
inactive: Potency [1] | Potency [2] | Potency [3] | Potency [4] | outcome [5] | Potency [6] | Potency [7] | outcome [8] | outcome [9] | Potency [10]

C=CCOC(=O)COCCC(C)C
inactive: Potency [1] | Potency [2] | Potency [3] | Potency [4] | outcome [5] | Potency [6] | Potency [7] | outcome [8] | outcome [9] | Potency [10]

CCCCCCC(O)CCCCCCCCCCC(=O)OC (stereo not drawn)
inactive: Potency [1] | Potency [2] | Potency [3] | Potency [4] | outcome [5] | Potency [6] | Potency [7] | outcome [8] | outcome [9] | Potency [10]

Nc1ccc(F)cc1
inactive: Potency [2] | Potency [3] | Potency [4] | outcome [5] | Potency [6] | Potency [7] | outcome [8] | outcome [9] | Potency [10]
active: Potency [1] 28.5 µM

CCCCCCOC(=O)CCCCC
inactive: Potency [1] | Potency [2] | Potency [3] | Potency [4] | outcome [5] | Potency [6] | Potency [7] | outcome [8] | outcome [9] | Potency [10]

CC1C(C)(C)C2=C(C(=O)CCC2)C1(C)C (stereo not drawn)
inactive: Potency [1] | Potency [2] | Potency [3] | Potency [4] | outcome [5] | Potency [6] | Potency [7] | outcome [8] | outcome [9] | Potency [10]

O=C(O)/C=C/c1ccc(O)c(O)c1
inactive: Potency [1] | Potency [2] | Potency [3] | Potency [4] | outcome [5] | Potency [6] | Potency [7] | outcome [8] | outcome [9] | Potency [10]

CC(C)(C)S
inactive: Potency [1] | Potency [2] | Potency [3] | Potency [4] | outcome [5] | Potency [6] | Potency [7] | outcome [8] | outcome [9] | Potency [10]

CCNc1nc(N)nc(Cl)n1
inactive: Potency [1] | Potency [2] | Potency [3] | Potency [4] | outcome [5] | Potency [6] | Potency [7] | outcome [8] | outcome [9] | Potency [10]

COC(C)(C)OC
inactive: Potency [1] | Potency [2] | Potency [3] | Potency [4] | outcome [5] | Potency [6] | Potency [7] | outcome [8] | outcome [9] | Potency [10]

CCCCCc1ccco1
inactive: Potency [1] | Potency [2] | Potency [3] | Potency [4] | outcome [5] | Potency [6] | Potency [7] | outcome [8] | outcome [9] | Potency [10]
